uPA surface inh: qHTS for Inhibitors of Cell Surface uPA Generation; Potency, µM (titrated, usually from 38.3 µM), for the others: at the highest dose activity change, negative = inhibition, most hits filed as inhibitors; 330,000 tested, 0.31% active; cell surface uPA generation assay, qHTS; active means well fitted inhibition curve with a large enough effect; inconclusive means small, poorly fitted or top-dose-only effect; inactive means no such curve, though single readings can be large or run the other way; tested in mouse RAW 264.7 cells; further: potency means the concentration at half of the fitted maximal effect; on the % scale 0 is the no-effect control and ±100 the full control effect; nearly all actives have a fitted effect of over 55% in size
Mito fusion act: qHTS Assay for Small Molecule Inhibitors of Mitochondrial Division or Activators of Mitochondrial Fusion. S. cerevisiae fusion-defective mutant growth rescue, CellTiterGlo 48 h. Potency, µM (series often up to 46.1 µM), for inactives: top-dose growth rescue (activation), usual class: activators. 320,000 tested, 0.23% active; further: potency means the concentration at half of the fitted maximal effect; % of control where 0% means no effect; nearly all actives have a fitted effect of over 45% in size
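Temperature-sensitive fusion-defective S. cerevisiae (e.g. fzo1-1, mgm1-5) were grown with compound in YPEG medium (3% ethanol, 3% glycerol) for 48 hours at 37C. Growth rescue was measured as viability by CellTiterGlo luminescence after 10 minutes at ambient.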
p53 reactivator: qHTS assay for re-activators of p53 using a Luc reporter | Potency, µM (series often up to 92.2 µM), inactives show at the top dose activity change, positive = activation, most hits filed as activators | 320,000 tested, 0.063% active | H1299 p53-A138V BP100-luciferase reporter, luminescence, 24 h; further: potency means the concentration at half of the fitted maximal effect; % of control where 0% means no effect; nearly all actives have a fitted effect of over 45% in size
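p53-null H1299 cells stably carrying temperature-sensitive p53-A138V and a BP100-luciferase reporter were pinned with compounds (4-point, 1:5 series) and held 24 hrs at 37 deg C. Luminescence was read 10 min after detection reagent.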
B2AR arrestin: qHTS assay of beta-arrestin-biased ligands of beta2-adrenergic receptor. Beta-2 adrenergic receptor (Homo sapiens), P07550. beta-arrestin recruitment to beta2AR, cell-based reporter. Potency, µM (series often up to 46.1 µM), inactives show top-dose activation, usual class: activators. 330,000 tested, 0.02% active. AID 492947, 2010;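 further: potency means the concentration at half of the fitted maximal effect; 0% = DMSO controls and full agonism = EC100 isoproterenol or metaproterenol; nearly all actives have a fitted effect of over 65% in size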
Target sequence (P07550 whole entry, looked up): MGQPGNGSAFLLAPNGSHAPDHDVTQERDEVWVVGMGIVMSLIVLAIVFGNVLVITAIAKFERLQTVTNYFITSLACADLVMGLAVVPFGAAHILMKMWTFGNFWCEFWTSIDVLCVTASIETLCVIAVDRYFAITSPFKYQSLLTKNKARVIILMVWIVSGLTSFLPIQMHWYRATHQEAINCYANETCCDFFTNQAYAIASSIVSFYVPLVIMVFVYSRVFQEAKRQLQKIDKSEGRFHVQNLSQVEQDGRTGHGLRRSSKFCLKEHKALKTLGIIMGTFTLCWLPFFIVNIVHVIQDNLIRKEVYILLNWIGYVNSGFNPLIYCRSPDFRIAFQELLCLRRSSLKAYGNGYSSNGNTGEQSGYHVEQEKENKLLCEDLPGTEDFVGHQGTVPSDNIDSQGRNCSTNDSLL
ClpP mod: qHTS Assay for Activators of ClpP; ATP-dependent Clp protease proteolytic subunit (Bacillus subtilis (strain 168)), P80244; purified B. subtilis ClpP, FRET peptide cleavage, 20 min; Potency, µM (titrated, usually from 57.5 µM), for inactives: top-dose activity change, negative = active; 340,000 tested, 1.9% active; active means well fitted falling curve with a large enough effect; inconclusive means small, poorly fitted or top-dose-only effect; inactive means no such curve, though single readings can be large or run the other way; further: potency means the concentration at half of the fitted maximal effect; the source files actives as falling curves though it sought activators and does not explain the sign; nearly all actives have a fitted effect of over 65% in size
Target sequence (P80244 whole entry, looked up): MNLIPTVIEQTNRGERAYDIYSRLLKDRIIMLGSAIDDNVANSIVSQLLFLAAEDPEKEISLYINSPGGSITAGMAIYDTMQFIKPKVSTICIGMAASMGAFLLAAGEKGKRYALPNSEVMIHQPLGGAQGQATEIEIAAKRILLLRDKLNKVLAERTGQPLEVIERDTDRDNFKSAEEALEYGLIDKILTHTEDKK
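ClpP 10 microg/mL final, pH 8 Tris/KCl buffer with BSA, glycerol, Tween-20; compound pinned in; FRET-FV substrate; RT 20 min; Ex320/Em430; ΔFRET vs ADEP 5.8 microM, DMSO, no enzyme.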
Giardia killer: Small Molecules that selectively kill Giardia lamblia: qHTS; Giardia lamblia trophozoite viability; activity change, % at 7.66 µM, hits read low; 340,000 tested, 0.15% active; in the data active means activity change below about -80%; inconclusive means between about -30% and that limit;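 further: parasites exposed to compound for two days anaerobically before the ATP read; on the % scale 0 is the no-effect control and ±100 the full control effect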
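Trophozoite viability was measured as ATP-dependent luminescence, read 15-30 min after reagent addition. Before that, parasites at 100 cells/well were exposed to compounds for 48 h, anaerobically, at 37 deg C.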
The depositor's hits bear a star; ? = inconclusive; . = no result given. Most compounds without a hit are left out; they make up all but 2.1% or so of the library. Unless noted, the call rests on the fitted dose curve; in most records, active means well fitted curve in the direction sought with a large enough effect; inconclusive means small, poorly fitted or top-dose-only effect, or another doubt; inactive means no such curve, though single readings can be large; an effect the other way counts as inactive or inconclusive.

SMILES | uPA surface inh | Mito fusion act | p53 reactivator | B2AR arrestin | ClpP mod | Giardia killer
C(=C\c1nccc2ccccc12)/c1ccc(N2CCOCC2)cc1 | . | . | . | . | 0% | .
COc1cc(OC)c2c(-c3ccccc3)cc(=O)oc2c1C(CCN1CCOCC1)c1ccc(N(C)C)cc1 (centres undefined) | ? | . | -10% | 0% | 1% | 5
Cc1cccc(-n2c(SCC(=O)Nc3ccccc3C)nc3c(oc4ccccc43)c2=O)c1 | . | . | . | . | -4% | .
Cc1ccccc1NC(NC(=O)c1cccnc1)C(Cl)(Cl)Cl (centres undefined) | -3% | 8% | 8% | 0% | 13µM* | 2
Cc1ccc(S(=O)(=O)Nc2c(C)n(C)n(-c3ccccc3)c2=O)cc1C(=O)OC(C)C(=O)N(C)c1ccccc1 (centres undefined) | -6% | 0% | -4% | -1% | . | -3
O=C(CN1C(=O)COc2ccc(S(=O)(=O)N3CCOCC3)cc21)N1CCN(c2ccccc2)CC1 | . | . | . | . | -1% | .
Nc1ncnc2c1ncn2[C@H]1C[C@H](O)[C@@H](CO)O1 | 5% | -3% | 5% | -1% | 0% | -2
CCOc1ccc(OCC)c(NC(=O)C(NS(=O)(=O)c2ccc(Br)s2)c2ccccc2)c1 (centres undefined) | . | . | . | . | -2% | .
COc1ccc([C@H]2CC(=O)C=C(c3cc(C=O)ccc3OC)C2)cc1 | 6.3µM* | 9% | 1% | 6% | -5% | -12
CC1CCC(C(=O)NC(C(=O)OCC(=O)c2ccc(Br)cc2)C(C)C)CC1 (centres undefined) | . | . | . | . | -2% | .
Cc1cc(C)nc(Sc2ncnc3sc4c(c23)CCC4)n1 | -3% | -1% | -3% | -1% | 13µM* | -12
N#Cc1c(C#N)c(-c2ccccc2)n(-c2ccccc2)c1N | -6% | -1% | -24% | -1% | 28µM* | 16
COCCN(CCOC)C(=O)c1c[nH]c2ccc(S(=O)(=O)N(C)c3ccc(F)cc3)cc2c1=O | . | 4% | -4% | 0% | 32µM* | -18
O=C(c1cc(-c2ccc(Cl)s2)nc2ccccc12)N1CCCC1 | 1% | . | . | . | 32µM* | -5
Cc1cc(Br)ccc1NC(=O)CN(C)C(=O)CSC(=S)N1CCCC1 | 0% | -5% | -1% | 0% | 3.2µM* | 2
Cc1noc(C)c1C(=O)OCC(=O)NC(=O)c1ccc(C(C)(C)C)cc1 | . | . | . | . | 1% | .
COC(=O)c1ccc(Cn2cnc3c(sc4nc(N5CCOCC5)c5c(c43)CCCC5)c2=O)o1 | -4% | 13% | 4% | 0% | 28µM* | 12
O=C(Nc1ccc(Cl)cc1)C1CCN(c2nc3ccccc3n3cccc23)CC1 | . | . | . | . | 28µM* | .
CCOC(=O)c1cc(-c2ccc(OC)cc2)n(CCC(=O)Nc2nc3ccc(OCC)cc3s2)c1C | . | . | . | . | -2% | .
CCOc1ccccc1-n1nnnc1SCC(=O)NC(=O)NCc1ccco1 | 2% | 0% | 4% | 0% | 2% | -11
Cc1ccc(C)c(Nc2nn3c(=O)c4ccc(C(=O)NCc5cccs5)cc4nc3s2)c1 | . | . | . | . | -3% | .
COc1ccc(C(=O)NCc2c(C)nn(Cc3ccccc3)c2C)cc1S(=O)(=O)N1CCOCC1 | 10µM* | 2% | -8% | 0% | -3% | -10
COc1ccc(N(Cc2cc3cc(OC)ccc3[nH]c2=O)C(=O)C2CCCO2)cc1 (centres undefined) | -1% | 1% | 23% | 0% | 18µM* | 24
CC(CNC(=O)c1ccc2c(c1)nc1n2CCCCC1)c1ccccc1 (centres undefined) | . | . | . | . | -1% | .
O=S(=O)(Nc1ccccc1)c1ccc(-c2csnn2)cc1 | 1% | 6% | -4% | 0% | . | 21
SMILES | uPA surface inh | Mito fusion act | p53 reactivator | B2AR arrestin | ClpP mod | Giardia killer
Cc1ccc(NC(=O)N2CCN(c3nnc(C)c4c(C)n(-c5ccc(Cl)cc5)nc34)CC2)c(C)c1 | . | . | . | . | -3% | .
COc1ccc(Nc2c(-c3ccco3)nc3ccc(C)cn23)cc1 | 10% | -4% | 3% | 4% | -27% | 6
Cc1ccc(S(=O)(=O)N(CC(=O)Nc2cccnc2)c2cccc(Br)c2)cc1 | ? | 2% | -34% | 0% | -1% | 13
CCOc1ccc2[nH]c(=O)c(CN(Cc3ccccc3OC)C(=O)c3ccccc3)cc2c1 | . | -3% | 5% | 0% | 32µM* | -3
COc1ccc(CCNC(=O)Cn2nc(C)n3c(cc4occc43)c2=O)cc1OC | . | . | . | . | 1% | .
O=C(NCc1ccco1)c1cc2nc(-c3ccc4c(c3)OCO4)cc(C(F)(F)F)n2n1 | -2% | 4% | -24% | -4% | ? | 54
CCOc1cc(/C=N/NC(=O)c2nn(C)cc2Br)ccc1OCc1ccccc1Cl | -6% | 4µM* | -18% | -3% | ? | -4
O=C(N/N=C/c1ccc([N+](=O)[O-])o1)c1cn(-c2ccccc2)nc1-c1ccc(Cl)cc1 | 19% | -5% | -2% | 0% | 0% | -90*
COc1ccc(N(C)S(=O)(=O)c2cccc(C(=O)Nc3nc4ccccc4[nH]3)c2)cc1 | -9% | -2% | -4% | 0% | 28µM* | -21
CCn1cc2nc(SCC(=O)Nc3cc(OC)cc(OC)c3)n(Cc3ccc(Cl)cc3)c(=O)c2n1 | . | . | . | . | -2% | .
COc1ccccc1NC(=O)CSc1nc(O)cc(=O)n1C | . | 0% | 6% | 0% | -2% | 0
CCOc1ccc(C(=O)c2cn(CC(=O)Nc3ccc(F)cc3)c3cc4c(cc3c2=O)OCO4)cc1 | . | . | . | . | -7% | .
CC1(C)Oc2cc3oc(-c4cc(O)cc(O)c4)cc3cc2CC1O (centres undefined) | 8.9µM* | . | . | . | 4% | ?
c1ccc(Cn2c(SCc3cn4cccnc4n3)nnc2-c2ccco2)cc1 | -11% | 0% | -1% | 0% | 16µM* | 3
Cc1ccc(CNC(=O)CSc2nc3ccsc3c(=O)n2-c2ccc(C(=O)O)cc2)cc1 | . | . | . | . | -1% | .
O=C(c1ccc(CS(=O)Cc2ccccc2Cl)o1)N1CCN(c2cccc(Cl)c2)CC1 (centres undefined) | 0% | 35µM* | -7% | 0% | 0% | 3
CCc1ccccc1NC(=O)C1CCCN(S(=O)(=O)c2ccc3[nH]c(=O)ccc3c2)C1 (centres undefined) | . | . | . | . | -12% | .
CCOc1cc(S(=O)(=O)NCCc2cccc(C)c2)c(OCC)cc1-n1cnnn1 | -3% | 17% | -9% | 0% | 32µM* | 0
COc1ccc(/C=N/NC(=O)CCSc2nc3ccccc3s2)cc1 | 4µM* | -1% | -19% | -1% | 0% | 11
c1ccc(C(c2nnnn2C2CCCCC2)N2CCc3ccccc3C2)nc1 (centres undefined) | -5% | 6% | -6% | 3% | 2.5µM* | 18
COc1ccccc1CNC(=O)C1CCCN(c2nc3ccccc3n3cccc23)C1 (centres undefined) | . | . | . | . | 13µM* | .
Cc1ccc2nc(-c3ccc(NC(=O)Cc4cccs4)cc3)[nH]c2c1 | 2% | -3% | 3% | 0% | ? | 1
CC(=O)N/C(=C/c1ccc2c(c1)OCO2)C(=O)NC(Cc1ccccc1)C(=O)O (centres undefined) | 4% | . | . | . | 32µM* | -8
CCc1ccc(C2=CC(c3cc(Br)ccc3F)n3ncnc3N2)cc1 (centres undefined) | . | 28% | -3% | 0% | 32µM* | 5
